From PubChem BioAssay
Tgondii IFNg: T. gondii growth inhibition under IFN-gamma; activity change, negative = inhibition, % (concentration not given with the values); 69,000 compounds, 3.8% hits; Toxoplasma gondii growth in IFN-gamma-treated host cells; active compounds read low; AID 1259416; in the data active = activity change below about -70%, passing the limit was not always enough;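 note: host cells are HeLa cells infected with Toxoplasma gondii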
An asterisk follows results filed as active; ! = not confirmed by another sample. Shown is part of a subset that was picked to be rich in hits.

SMILES | Tgondii IFNg
O=C(NCc1cccc(Cl)c1)c1c(O)c2cccnc2n(-c2ccccc2)c1=O | -83*
COc1cc2c(cc1OC)CN(CCc1ccc(NC(=O)c3cccc4c(=O)c5cccc(OC)c5[nH]c34)cc1)CC2 | -84*
CN1CCN(C(CNS(=O)(=O)C2CCS(=O)(=O)C2)c2ccc(F)cc2)CC1 (configuration not stated) | 10
CCOCC1c2c(cnn2C)CCN1C(=O)COc1ccccc1 (configuration not stated) | 0
Cc1c(NCc2cccnc2)cccc1C(=O)N1C[C@@H](C)O[C@@H](C)C1 | -83*
O=C(c1ccnc(N2CCOCC2)c1)N1CCCC1c1ncc2c(n1)CCNC2 (configuration not stated) | -1
CCOc1ccccc1-c1ccc(-n2cnnc2)nc1C | -7
CN1CCN(c2ncnc3c2cnn3CC(=O)NCCCc2ccccc2)CC1 | -18
COc1ccc(CNC(=O)c2nc(Nc3ccccc3)c3ccccc3n2)cc1OC | -42
COc1cc(C(=O)O)ccc1NC(=O)[C@@H]1N[C@@H](CC(C)(C)C)[C@](C#N)(c2ccc(Cl)cc2F)[C@H]1c1cccc(Cl)c1F | -80*
COc1ccccc1N(Cc1nc(-c2ccccc2)oc1C)S(=O)(=O)c1ccc(C)cc1 | -1
COc1ccc(F)c(F)c1CN1CCCCC1c1ccccn1 (configuration not stated) | 71
O=C(NCc1ccc(F)cc1F)c1cc(-c2cnc(N3CCCC3)nc2)cn1CC1CC1 | -103*
CC(C)C[C@H](NC(=O)[C@@H](NC(=O)c1cccc(-c2ccccc2)n1)[C@@H](C)O)B(O)O | -64
COC(=O)c1c(NCc2ccc(F)cc2F)c2cccc(Cl)c2[nH]c1=O | -76*
O=C(c1cnn2ccccc12)N1CCc2nnc(CCc3ccccc3)n2CC1 | -11
CC(c1ccon1)N(C)CC(=O)Nc1nc2ccccc2[nH]1 (configuration not stated) | 19
N#Cc1ccc(S(=O)(=O)N2CCC3(CC2)CN(c2ccc4c(c2)OCO4)C3=O)cc1 | 5
CCc1nc(CN(C)C(=O)c2cc(-c3ccccc3)no2)no1 | 6
COc1ccc(NC(=O)c2nc(Nc3ccccc3)c3ccccc3n2)cc1 | 118
Cc1cccnc1N1CCN(C(=O)c2cn(CC3CCCNC3)nn2)CC1 (configuration not stated) | 2
CNC(=O)C[C@@H]1COC[C@@H]2CN(c3ccc(C)nn3)C[C@@H]21 | 40
CCc1ccc(S(=O)(=O)Nc2ccc3c(c2)CCC(=O)N3CC(C)C)cc1 | -90*
CN(Cc1nc2ccccc2s1)C(=O)c1cn(CC2CCCCC2)nn1 | 1
COc1ncc(CN(C)Cc2ccc(C)o2)cn1 | -48
SMILES | Tgondii IFNg
CCN1CCN(C)C(=O)C12CCN(C(=O)c1cnc(C)cn1)CC2 | 5
C[C@H]1O[C@@H](n2cc(F)c(=O)[nH]c2=O)[C@H](O)[C@@H]1O | -91*
CO[C@H]1CN(C)C(=O)c2cc(NC(=O)c3nc4ccccc4s3)ccc2OC[C@H](C)NC[C@@H]1C | -17
CN(C)Cc1noc2c1CN(Cc1ccoc1)CC2 | -32
Fc1cccc(-c2nc3c(c(NC4CC4)n2)CNCC3)c1 | -86*
COc1cccc(CC(=O)N2CCc3ncnc(NC4CC4)c3CC2)c1 | -3
Cc1nn(C(=O)c2ccccc2)c2c1C(=O)CC(C)(C)C2 | -30
COc1ccc2c(c1)NC1(CCN(C(=O)Nc3cc(Cl)c(OC)cc3OC)CC1)c1cccn1-2 | 49
CCn1ncnc1C(C)Nc1nc(CCN)nc2ccccc12 (configuration not stated) | 3
CC(C)(C)c1ccc2c(c1)OCCOCCOCCOCCO2 | -21
Cc1ccc(-c2nc3ccccc3[nH]2)cc1 | -14
Cc1ccccc1-c1ncc(CN2CC3CCCC(C2)C3(O)c2nccn2C)cn1 (configuration not stated) | 12
COc1ccc(C)cc1NC(=O)C(=O)NCCc1sc(-c2ccccc2)nc1C | 27
O=C(c1ccc(F)c(F)c1)N1C[C@@H]2COC[C@]2(COCC2CC2)C1 | -63
CN(CC1CCCN(Cc2ccccc2)C1)C1(C)CCS(=O)(=O)C1 (configuration not stated) | 17
COc1cccc(CNC(=O)c2c(O)c3ccccc3n(-c3ccccc3)c2=O)c1 | -5
Cc1nc(-c2ccccc2)sc1CCNS(=O)(=O)c1cc(F)ccc1F | 314
O=C(c1nc2ccccc2s1)C1CCN(C(=O)c2csc3c2CCCC3)CC1 | -14
CCOc1ccccc1-c1ccccc1NC(=O)c1ccc(-n2nc(C)cc2C)cc1 | -101*
O=C(C1CCCCC1)N1CCc2c([nH]c3ccccc23)C1c1ccc(F)cc1 (configuration not stated) | -75*
COc1ccc(Cl)cc1C(=O)NCCc1ccc(C(=O)O)cc1 | 14
CCN1c2cc(C)ccc2-n2cccc2C12CCN(C(=O)Nc1cccc(F)c1)CC2 | -85*
O=C1COC2(CCN(Cc3ccco3)CC2)CN1CC1CC1 | 8
COc1ccc(CCNC(=S)N2CCC(c3nc4ccccc4o3)CC2)cc1OC | -24
Cc1nc(CN2CCC3(CC2)COCCN3S(C)(=O)=O)cs1 | -6
SMILES | Tgondii IFNg
CCS(=O)(=O)N1CCc2ncnc(C3CC3)c2CC1 | -2
COc1cccc(C#Cc2ccc3c(c2)O[C@H](CN(C)C(=O)CN2CCOCC2)[C@H](C)CN([C@H](C)CO)S3(=O)=O)c1 | 6
NC(=O)Cc1csc(NC(=O)c2cnn3c(-c4ccccc4)ccnc23)n1 | 108
CSc1ccc(C2c3[nH]c4ccccc4c3CCN2C(=O)c2ccc(Cl)cc2)cc1 (configuration not stated) | 60
CN(C)c1ncc(-c2ccco2)c(-c2ccco2)n1 | 1
C[C@]12CC[C@@H]3c4ccc(O)cc4CC[C@H]3[C@@H]1CC[C@@H]2O | -84*
CCn1cc(S(=O)(=O)NCC2(c3ccccc3)CCOCC2)c(C)n1 | 37
CC1(C)C(=O)C=C[C@@]2(C)C1CC(=O)[C@]1(C)C2CC[C@@]2(C)[C@H](c3ccoc3)OC(=O)[C@H]3O[C@]321 (some centres not stated) | 25
CCOc1ccc(S(=O)(=O)n2cc(F)c(=O)[nH]c2=O)cc1 | -85*
Cc1nn(-c2ccccc2)c2c1c(=O)n(C)c1ccccc21 | -41
COc1cccc(C2CCCN2C(=O)COc2cc(C)nc3ccc(C)cc23)c1 (configuration not stated) | -1
CC(=O)Oc1cccc(-c2csc(-n3nc(C(F)(F)F)cc3-c3ccc(Cl)cc3)n2)c1 | -93*
CCn1cc(C(=O)N2CCC(Oc3ccc(C(=O)NCCc4ccccc4)cc3)CC2)cn1 | 2
COc1ccc(Nc2nc(-c3nnc(-c4ccc(C)cc4)o3)nc3ccccc23)cc1Cl | 277
O=C(Nc1ccccc1Cl)N1CC[C@H]2CN(Cc3ccncc3)S(=O)(=O)[C@@H]2CC1 | -14
COc1cc(CN2CCc3c([nH]c4ccccc34)C2c2cccc(O)c2)cc(OC)c1OC (configuration not stated) | -34
CCN(CC)c1ncnc2c1cnn2CC(=O)Nc1ccc(C)c(C)c1 | -32
CCOC(=O)c1[nH]c(C)c(CN2CC3CCCN3C[C@@H]2C)c1C (some centres not stated) | -18
CCn1cncc1C(=O)N1CCC(c2ccc(C(=O)Nc3ccc(F)cc3)cn2)CC1 | -11
CN1CCN(C2=Nc3cc(Cl)ccc3Nc3ccccc32)CC1 | -95*!
CN(Cc1cccc2ncccc12)C(=O)c1cnn(-c2ccc(F)cc2)c1 | -40
CCCS(=O)(=O)N1CC[C@@]2(C[C@H](N3CCCC3=O)CCO2)C1 | -1
